This is a sample that favours compounds with a hit; in the whole collection about 18% have one here.
CtBP-E1A inh: qHTS Assay for Inhibitors of the CtBP/E1A Interaction; AlphaScreen GST-E1A/His-CtBP binding, 1536-well; active compounds read low; 340,000 compounds, 0.49% hits; activity change, % (no concentration beside the values); CtBP / adenovirus E1A interaction (AlphaScreen); in the data active = activity change below about -65%; inconclusive = mostly about -30% to -63%
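GST-E1A and His-tagged CtBP (125 nM each as 5X stock) were preincubated with pin-transferred compound for 2 h at 37 °C in the dark, then glutathione donor and nickel acceptor beads were added for 1 h before AlphaScreen reading.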
TDP1 block: qHTS Assay for Inhibitors of Tyrosyl-DNA Phosphodiesterase (TDP1) | AID 485290, 2010 | recombinant TDP1, AlphaScreen DNA substrate cleavage | 350,000 compounds, 0.28% hits | Tyrosyl-DNA phosphodiesterase 1 (Homo sapiens), Q9NUW8 | Potency, µM (highest dose often 130 µM), for inactives: top-dose activity change, negative = inhibition, hits mostly inhibitors; note: potency is the fitted concentration of half-maximal effect; nearly all actives have a fitted effect of over 40% in size
Target sequence (Q9NUW8 whole entry, looked up): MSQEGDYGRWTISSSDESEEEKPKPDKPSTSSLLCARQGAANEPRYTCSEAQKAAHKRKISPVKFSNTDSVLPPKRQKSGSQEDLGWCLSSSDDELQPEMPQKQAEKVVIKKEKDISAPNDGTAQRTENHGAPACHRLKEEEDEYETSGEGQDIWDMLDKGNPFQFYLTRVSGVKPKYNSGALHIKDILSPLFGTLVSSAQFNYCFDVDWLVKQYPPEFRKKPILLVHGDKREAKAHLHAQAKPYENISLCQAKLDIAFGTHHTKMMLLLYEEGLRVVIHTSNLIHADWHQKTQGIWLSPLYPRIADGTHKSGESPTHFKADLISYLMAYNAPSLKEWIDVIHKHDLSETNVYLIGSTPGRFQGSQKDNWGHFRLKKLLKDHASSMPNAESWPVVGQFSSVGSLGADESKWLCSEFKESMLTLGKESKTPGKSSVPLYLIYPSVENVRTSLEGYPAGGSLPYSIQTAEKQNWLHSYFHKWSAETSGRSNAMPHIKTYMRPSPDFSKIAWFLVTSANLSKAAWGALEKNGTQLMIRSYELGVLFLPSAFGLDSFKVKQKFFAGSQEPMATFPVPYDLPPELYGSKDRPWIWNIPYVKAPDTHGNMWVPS
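Compounds were preincubated with Tdp1 (1 nM final) for 15 min at room temperature before substrate (15 nM final) started a 5 min reaction; beads (10 ug/ml final) were then added for 10 min before AlphaScreen detection.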
IL1B secr inh: qHTS for Inhibitors of Inflammasome Signaling: IL-1-beta AlphaLISA Primary Screen; AID 743279, 2014; THP-1 LPS/ATP IL-1B secretion, AlphaLISA, 16 h; active compounds read low; activity change, % at 57.5 µM; 360,000 compounds, 4.7% hits; in the data active = activity change below about -50%; inconclusive = mostly about -30% to -49%
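Secreted IL-1B measured by AlphaLISA bead assay after 16 h compound exposure of THP-1 cells; compounds (final up to 57.5 uM) added 1 h before LPS (250 ng/mL) and ATP (1.25 mM) stimulation; lower signal means less secretion.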
DT40 TDP1 CPT: qHTS for Inhibitors of human tyrosyl-DNA phosphodiesterase 1 (TDP1): qHTS in cells in presence of CPT; chicken DT40 Tdp1-/-;hTDP1 cells + 20 nM CPT, ATP luminescence, 48 h; Potency, µM (series often up to 46.2 µM), inactives show top-dose activity change, negative = growth inhibition, actives largely listed as inhibitors; 420,000 compounds, 12% hits; AID 686979, 2013; note: potency is the fitted concentration of half-maximal effect; nearly all actives have a fitted effect of over 55% in size
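Chicken DT40 Tdp1-/- cells complemented with human TDP1, 400 cells/well, exposed to compounds plus 20 nM camptothecin for at least 48 h at 37 C; viability read as ATP content by CellTiter-Glo luminescence.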
DT40 TDP1 no CPT: qHTS for Inhibitors of human tyrosyl-DNA phosphodiesterase 1 (TDP1): qHTS in cells in absence of CPT; DT40 Tdp1-/- hTDP1 cells, no CPT, ATP luminescence, 48 h; Potency, µM (top dose mostly 46.2 µM), inactives show at the top dose activity change, negative = growth inhibition, hits mostly inhibitors; 420,000 compounds, 15% hits; AID 686978, 2013; note: potency is the fitted concentration of half-maximal effect; nearly all actives have a fitted effect of over 55% in size
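Camptothecin absent (DMSO only). Human TDP1-complemented DT40 knockout cells, 400 cells/well, 37 °C for minimum 48 hr; ATP measured via CellTiter-Glo, 30 min dark incubation, luminescence.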
Six1-Eya2 blk: qHTS Assay for Inhibitors of the Six1/Eya2 Interaction; Homeobox protein SIX1 (Homo sapiens) + Protein phosphatase EYA2 (Homo sapiens), …; AlphaScreen GST-Six1/His-Eya2 binding, biochemical; active compounds read low; activity change, % (no concentration beside the values); 360,000 compounds, 0.56% hits; AID 651725, 2012; in the data active = activity change below about -65%; inconclusive = mostly about -30% to -63%
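AlphaScreen luminescence read after one hour at 37 °C in darkness. Pin-transferred compounds met GST-Six1 and His-Eya2 protein (5X stock 250 nM/500 nM) plus glutathione donor and Ni-chelate acceptor beads (5X, 50 ug/mL).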
Starred values were filed as active, the others as inactive; ? = inconclusive; . = no result given; ! = not confirmed by another sample. Unless noted, calls come from the whole dose curve; as a rule, active = well fitted curve in the direction sought with a large enough effect; inconclusive = small, poorly fitted or top-dose-only effect, or another doubt; inactive = no such curve, though single readings can be large; an effect the other way counts as inactive or inconclusive. % is set by controls: 0 for no effect and ±100 for the full control effect.

SMILES | CtBP-E1A inh | TDP1 block | IL1B secr inh | DT40 TDP1 CPT | DT40 TDP1 no CPT | Six1-Eya2 blk
CCN1C(=O)CSc2ccc(C(=O)NCc3ccccc3OC)cc21 | -1 | 2% | 33 | -28% | ? | -2
COc1ccc2cc(Br)ccc2c1CC(=O)NC1CC(C)(C)NC(C)(C)C1 | -2 | 1% | -66* | ? | 23µM* | -1
CCCCN(CC)CCNC(=O)c1cc2cc3ccc(Cl)cc3nc2o1 | -3 | . | . | 16µM* | ? | 3
O=C(CNC(=O)c1ccc(OC(F)F)cc1)NCc1ccccn1 | -5 | . | -9 | 4% | -19% | 5
COc1cccc(CN(C)C(=O)c2ccc(NS(=O)(=O)c3ccc4[nH]c(=O)[nH]c4c3)cc2)c1OC | 4 | 4% | -15 | 5% | 7% | -1
COc1ccc(CNC(=O)C2CCCN(c3nnc(C)c4c(C)n(-c5ccc(C)cc5)nc34)C2)cc1 (centres undefined) | . | 6% | . | 13µM* | 21µM* | .
O=C(OCC(=O)N1CCc2ccccc2C1)c1ccc(OC(F)F)cc1 | -4 | -4% | 0 | 11% | 8% | 9
O=[N+]([O-])c1ccc(Nc2ccccc2)c2nonc12 | . | . | 22 | ? | ? | -13
CNC(=S)SCCOc1ccccc1C | 10 | 5% | -13 | 9% | ? | 6
CC(SC(C)C(=O)NN=Cc1cccc(F)c1)C(=O)NN=Cc1cccc(F)c1 (centres undefined) | 7 | . | 16 | ? | ? | 3
CCOC(=O)C1(CCOc2ccccc2)CCN(Cc2cccc(OC)c2)CC1 | -11 | . | -8 | 23µM* | 15µM* | 2
COc1cc(-c2cc(C(=O)Nc3cc(S(=O)(=O)N4CCOCC4)ccc3C)c3ccccc3n2)cc(OC)c1OC | -16 | -10% | -5 | 16µM* | 12µM* | -3
Cc1ccc(-c2cc(C(=O)Nc3nccs3)c3ccccc3n2)o1 | -3 | -3% | -4 | ? | ? | ?
CCOc1ccc(NC(=O)CCS(=O)(=O)c2ccc(Br)cc2)cc1 | . | -10% | 5 | ? | 23µM* | -24
O=C1Cc2c([nH]c3ccc([N+](=O)[O-])cc23)-c2ccccc2N1 | 7 | . | -99* | 1.8µM* | 1.8µM* | -7
CC(C)Cn1cnc2c1c(=O)n(C)c(=O)n2C | 1 | 7% | -15 | 6% | 1% | 7
Cc1ccccc1NC(=S)N=Nc1c(O)n(C)c2ccc(S(=O)(=O)N3CCOCC3)cc12 | -3 | -5% | -13 | 8.2µM* | 7.3µM* | -15
Cc1c(C(=O)Nc2ccccn2)oc2c(Cl)cccc12 | -2 | . | 12 | -26% | ? | 8
COc1ccc(C(=O)/C=C/c2ccc3c(c2)OCCO3)cc1 | 0 | 4% | -93* | ? | ? | 7
COc1ccc(C(=O)Nc2ccccc2C(=O)N2CCCCCC2)cc1 | -5 | . | -6 | 3% | -20% | 6
Cc1ccc(NC(=O)Nc2nnc(CSCCOc3ccc(Cl)cc3)s2)cc1 | 2 | 3% | 0 | -25% | ? | 1
CCOC(=O)c1cnc(SCC(=O)Nc2ccc(N3CCOCC3)c(Cl)c2)nc1N | 5 | 3% | -8 | ? | 13µM* | 1
COc1ccc(CC(=O)OCC(=O)c2ccc(S(=O)(=O)N3CCCCC3)cc2)cc1 | 5 | 1% | 10 | -20% | -1% | 3
CCc1ccc(NC(=O)c2cccc(N3CCCS3(=O)=O)c2)cc1 | . | 3% | . | ? | ? | .
Cc1ccc(S(=O)(=O)NCC(c2ccco2)N2CCOCC2)cc1 (centres undefined) | -9 | 3% | -11 | -18% | ? | -24
SMILES | CtBP-E1A inh | TDP1 block | IL1B secr inh | DT40 TDP1 CPT | DT40 TDP1 no CPT | Six1-Eya2 blk
COc1ccc(NCC(=O)N/N=C/C2CCCCC2)cc1 | -3 | 5% | 1 | 1% | 15% | -3
O=S(=O)(c1ccccc1)N1CCN(c2ncnc3scc(-c4ccccc4)c23)CC1 | -10 | 13% | -4 | 16µM* | ? | -11
Cn1c(SCC(=O)NCc2ccccc2)nc2c([nH]c3ccccc32)c1=O | . | -7% | . | . | . | .
CCSc1cnnc2ccccc12 | -2 | . | -12 | 4% | -10% | 2
COc1ccc(OCCn2c(C)nc3ccccc32)cc1 | -17 | . | ? | ? | ? | -2
COc1ccc(CC(=O)O/N=C(\N)Cc2ccc([N+](=O)[O-])cc2)cc1 | 4 | . | -1 | -18% | -15% | -15
N#CC(c1ccncc1)(c1ncc(C(F)(F)F)cc1Cl)N1CCOCC1 (centres undefined) | 7 | 5% | -77* | -4% | ? | -22
O=C(/C=C/c1cn(-c2ccccc2)nc1-c1cccc(Cl)c1)N1CCN(c2ccccn2)CC1 | 0 | 5% | ? | ? | ? | -2
COc1ccc(Cc2nc3ccc(C(=O)NCCc4ncccc4C)cc3o2)cc1OC | -6 | . | -5 | 21µM* | 23µM* | -6
CC(=O)Nc1cc(C(=O)NCc2ccc(F)cc2)ccc1Sc1ccc(C)cc1 | . | 8% | . | ? | ? | .
CCc1nc2ccc(C(=O)Nc3cccc(OC)c3)cn2c1N(C)Cc1ccc(OC)cc1 | -14 | . | ? | ? | ? | -7
CCCCCn1c(=NC(=O)c2ccco2)c(C(=O)OCC)cc2c(=O)n3ccccc3nc21 | 4 | 3% | -74*! | 16µM* | 15µM* | 9
Cc1cccc([C@@H]2[C@@H]3C(=O)N(Cc4ccccc4)C(=O)[C@@H]3[C@]3(Cc4ccccc4)C(=O)N(c4ccc(C(F)(F)F)cc4)C(=O)N23)c1 | -2 | -5% | -1 | 18µM* | 16µM* | -2
CC(C)(C)N1C(=O)[C@H]2[C@@H](c3ccc(Br)cc3)N3C(=O)N(c4cccc(F)c4)C(=O)[C@@]3(Cc3ccccc3)[C@H]2C1=O | 0 | 0% | -5 | ? | ? | -5
Cc1ccc(C)c(-n2c(-c3ccc(Br)cc3)csc2=NC(=O)c2ccccc2F)c1 | 3 | -4% | 14 | 12µM* | 4.6µM* | 3

Source: PubChem BioAssay (National Center for Advancing Translational Sciences (NCATS))
